The record followed here is PubChem BioAssay AID493168 (National Center for Advancing Translational Sciences (NCATS), 2011).

Results filed as inconclusive are left out. Entries that show only a call come without a potency. The source made the active and inactive calls. Calls come from the whole dose curve; as a rule, active = well fitted inhibition curve with a large enough effect; inconclusive = small, poorly fitted or top-dose-only effect, or effect the other way; inactive = flat fitted curve, though single readings scatter.
Potency is the fitted concentration of half-maximal effect.

Ubiquitin carboxyl-terminal hydrolase 2 (Homo sapiens), sequence (O75604 whole entry, looked up): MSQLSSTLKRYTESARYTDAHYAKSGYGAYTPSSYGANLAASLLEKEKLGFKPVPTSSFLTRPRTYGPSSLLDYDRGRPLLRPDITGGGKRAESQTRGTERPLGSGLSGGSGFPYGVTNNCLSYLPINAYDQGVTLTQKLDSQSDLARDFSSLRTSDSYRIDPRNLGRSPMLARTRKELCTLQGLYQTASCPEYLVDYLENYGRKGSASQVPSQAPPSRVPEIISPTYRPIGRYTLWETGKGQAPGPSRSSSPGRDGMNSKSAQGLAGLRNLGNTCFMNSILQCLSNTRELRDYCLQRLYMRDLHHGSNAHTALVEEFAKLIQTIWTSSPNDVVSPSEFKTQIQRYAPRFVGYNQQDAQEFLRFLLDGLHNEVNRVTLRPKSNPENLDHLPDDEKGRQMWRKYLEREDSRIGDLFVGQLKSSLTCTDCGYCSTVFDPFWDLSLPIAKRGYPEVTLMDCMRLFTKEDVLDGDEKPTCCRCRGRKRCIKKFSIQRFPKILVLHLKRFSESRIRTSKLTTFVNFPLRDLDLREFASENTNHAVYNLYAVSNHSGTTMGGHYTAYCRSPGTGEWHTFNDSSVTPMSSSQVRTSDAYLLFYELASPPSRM

This assay concerns the target Ubiquitin carboxyl-terminal hydrolase 2 (Homo sapiens) (UniProt O75604). Kind of assay: Confirmation Assay for Inhibitors of Ubiquitin-specific Protease USP2a Using CHOP2 as the Reporter. Note: nearly all actives have a fitted effect of over 55% in size. The conditions noted are these: USP2 core, Ub-CHOP2 coupled reporter fluorescence; series mostly up to 38.3 µM. The gist of the method:
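Ub-CHOP2 cleavage coupled to reporter activation was read by fluorescence after 60 min at RT, with 25 nM final Ub-CHOP2 and substrate. Enzyme (10 nM final USP2 core) first sat 30 min with compound; data were normalized to NEM and fitted to concentration-response curves.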
Regarding `NC(=O)CC(NC(=O)Cc1ccc(Br)cc1)c1ccc(N2CCC(Cc3ccccc3)CC2)c([N+](=O)[O-])c1` (stereo not drawn), the Potency result was “inactive”.
On to `CCOc1ccc(CCn2c(-c3ccco3)nc3ccccc3c2=O)cc1OCC`, for which the Potency entry is “inactive”.
Turning to `CCN(CC(=O)Nc1ccc(NC(C)=O)cc1)C(=O)c1ccc(N2CCC(C)CC2)c([N+](=O)[O-])c1`, the Potency entry is “inactive”.
For `CN(C)c1ccc(NC(=O)CSCc2nc3c(nnn3Cc3ccc(F)cc3)c(=O)[nH]2)cc1`, the Potency result is “inactive”.
In the case of `CCOc1cc(/C=C/c2nc3cc(C)c(C)cc3s2)ccc1OCC(=O)N1CCOCC1`, the Potency entry is “inactive”.
With `CS(=O)(=O)c1nc(-c2ccc(Br)cc2)cc(-c2ccccc2)c1C#N`, the Potency result was “inactive”.
The value for `COc1ccccc1N1C(=O)CC(N2CCc3ccccc32)C1=O` (stereo not drawn) was “inactive”.
As to `Cc1ccc(-c2c(C)n([O-])c3c([n+]2=O)CCC3)o1`, the Potency entry is “inactive”.
The value for `COc1ccc(NC(=O)CN(Cc2ccccc2)S(C)(=O)=O)cc1` was “inactive”; that for `COC(=O)c1c(O)c2c([nH]c1=O)CCCC2` was “inactive”; that for `CCC(=O)c1ccc(OCC(=O)NC2CCN(Cc3ccccc3)CC2)cc1` was “inactive”.
Regarding `COC(=O)c1c(N2C(=O)CCC2=O)sc2c1CCCC2`, the Potency entry was “inactive”.
For the compound `COC(=O)CCC(=O)Nc1sc2c(c1C#N)CCCC2`, the Potency entry was “inactive”.
The value for `CCN(CC)S(=O)(=O)c1ccc(-c2nnc(SCC(=O)Nc3ccc4c(c3)OCO4)o2)cc1` was “inactive”.
Regarding `COc1ccc(C(=O)C[N+]2(C)CCOCC2)cc1`, the Potency entry was “inactive”.
In the case of `Cc1noc(/C=C/c2ccco2)c1S(=O)(=O)N1CCC(C(=O)N(C)Cc2ccccc2)CC1`, the Potency was 14.7 µM (active).
The value for `CC[C@]12c3[nH]c4cc(-c5ccco5)ccc4c3CCN1C(=O)[C@@H](CC(=O)NC/C=C(\C)CCC=C(C)C)C[C@@H]2C(=O)N1CCN(C(=O)C2CC2)CC1` was “inactive”; that for `Cc1c(NC(=O)C2CCCN2S(=O)(=O)c2ccc(Cl)cc2)c(=O)n(-c2ccccc2)n1C` (stereo not drawn) was “inactive”; that for `Cc1nc2cc3ccccc3cc2c(=O)[nH]1` was “inactive”.
For `O=C(CCn1c(=O)c2ccccc2n(Cc2ccccc2)c1=O)NCc1ccc2c(c1)OCO2`, the Potency entry is “inactive”.
The value for `CC(C)(C)C(=O)Nc1c2c(nc3c1CCC3)CCCC2` was “inactive”.
The value for `O=C(CSc1nnc(SCc2ccccc2)s1)N/N=C/C=C/c1ccco1` was 13.1 µM (active).
Take `O=C(CSc1nc2ccccc2s1)NCCCN1CCOCC1`: the Potency result is “inactive”.
